Here are results for 57 compounds from the supplement of paper PMC13380429.

Assay [1] has as its system Vero E6 infected with SARS-CoV-2. The assay is described as follows: morphology score (similarity to uninfected cells); higher = more like uninfected cells. To be noted: 24 h.
Assay [2] has the same test system. The assay can be described thus: SARS-CoV-2 infection rate relative to infected DMSO; higher = more infection, active = 60 or less. To be noted: 24 h.

In assay [1], `O=C1c2ccccc2CCC1CNCCc1ccc(O)cc1` (centres undefined) (10 µM) displayed a morphology score of 0.0149. Also, the SARS-CoV-2 infection rate in assay [2] is 106% (inactive).
The matching figures for `Brc1c(Br)c(Br)c2[nH]nnc2c1Br` [4,5,6,7-tetrabromobenzotriazole] (10 µM): -0.0654 and 106% (inactive).
The matching figures for `CN[C@@H]1[C@@H](O)[C@@H](O[C@@H]2[C@@H](O)[C@H](O[C@H]3OC(CN)=CC[C@H]3N)[C@@H](N)C[C@H]2N)OC[C@]1(C)O` [Sisomicin (sulfate)] (10 µM): 0.222 and 102% (inactive).
The matching figures for `COc1cc2c(c(OC)c1OC)-c1c(cc3c(c1OC)OCO3)CC(C)C(C)C2` (centres undefined) [schisandrin-B] (10 µM): 0.244 and 99.5% (inactive).
In assay [1], `Oc1ccc(/C=C/c2cc(O)cc(O)c2)cc1` [resveratrol] (10 µM) showed a morphology score of 0.0102. For the same compound, in assay [2], the SARS-CoV-2 infection rate was 104% (inactive).
The matching figures for `NC(=O)OCCCc1ccccc1` [phenprobamate] (10 µM): 0.0438 and 102% (inactive).
Taken in the same sequence, the figures for `Nc1cc(C(Cl)=C(Cl)Cl)c(S(N)(=O)=O)cc1S(N)(=O)=O` [clorsulon] (10 µM) were 0.206 and 98% (inactive).
The matching figures for `CC(C)CCN1c2nc(Nc3cc(F)c(O)c(F)c3)ncc2N(C)C(=O)[C@@H]1C` (0.833333 µM): 0.164 and 106% (inactive).
Turning to `C[C@@H]1CCC[C@H](C)N1NC(=O)c1ccc(Cl)c(S(N)(=O)=O)c1` [clopamide] (10 µM), the morphology score in assay [1] was -0.0797. Further, the SARS-CoV-2 infection rate in assay [2] was 103% (inactive).
On to `CNS(=O)(=O)CCc1ccc2[nH]cc(C3CCN(C)CC3)c2c1` [naratriptan] (10 µM), for which the morphology score in assay [1] is 0.0727. For the same compound, the SARS-CoV-2 infection rate in assay [2] is 104% (inactive).
Take `Oc1cc2c(cc1O)[C@H]1c3ccccc3CN[C@@H]1CC2` (racemic) [dihydrexidine] (10 µM): in assay [1], the morphology score was -0.0209. The SARS-CoV-2 infection rate in assay [2] is 101% (inactive).
The matching figures for `CCn1cc(-c2cccc(C(F)(F)F)c2)c2sc(C(=N)NC3CCS(=O)(=O)CC3)cc2c1=O` (10 µM): -0.122 and 110% (inactive).
The compound `COc1cc2c(cc1OC)C1CC(=O)C(CC(C)C)CN1CC2` (centres undefined) [tetrabenazine] (10 µM) gave a morphology score in assay [1] of 0.159. Besides, the SARS-CoV-2 infection rate in assay [2] is 102% (inactive).
Taken in the same sequence, the figures for `Cn1cc(C[C@@H](N)C(=O)O)c2ccccc21` [indoximod] (10 µM) were 0.183 and 110% (inactive).
Taken in the same sequence, the figures for `O=C(Nc1cccc(Cl)c1)c1ccccn1` (10 µM) were 0.228 and 106% (inactive).
The compound `Cc1c(O)c(=O)n(-c2ccccc2)n1C` [4-hydroxy-phenazone] (10 µM) returned a morphology score in assay [1] of -0.0731. For the same compound, the SARS-CoV-2 infection rate in assay [2] was 116% (inactive).
On to `[NH-]c1c[n+](N2CCOCC2)no1` [linsidomine] (10 µM), for which the morphology score in assay [1] was -0.0679. The SARS-CoV-2 infection rate in assay [2] was 117% (inactive).
Taken in the same sequence, the figures for `C[N+](C)(C)CCCCCC[N+](C)(C)C` [hexamethonium] (10 µM) were -0.257 and 114% (inactive).
Taken in the same sequence, the figures for `Nc1nc(=O)n([C@@H]2O[C@H](CO)[C@@H](O)[C@@H]2F)cc1I` [fiacitabine] (10 µM) were -0.0647 and 111% (inactive).
The matching figures for `C[C@H](CCC(=O)O)[C@H]1CC[C@H]2[C@@H]3CC[C@@H]4C[C@H](O)CC[C@]4(C)[C@H]3C[C@H](O)[C@]12C` [deoxycholic-acid] (10 µM): 0.0921 and 104% (inactive).
As for `Cc1ccc(/N=C/N(C)/C=N/c2ccc(C)cc2C)c(C)c1` [amitraz] (10 µM), the morphology score in assay [1] is 0.147. In addition, in assay [2], the SARS-CoV-2 infection rate is 106% (inactive).
Taken in the same sequence, the figures for `Nc1ncn([C@H]2C[C@H](O)[C@@H](CO)O2)c(=O)n1` [decitabine] (10 µM) were 0.0186 and 104% (inactive).
Turning to `O=C1CCc2ccc(OCCCCN3CCN(c4cccc(Cl)c4Cl)CC3)cc2N1` [aripiprazole] (10 µM), the morphology score in assay [1] was -0.0119. The SARS-CoV-2 infection rate in assay [2] was 103% (inactive).
Taken in the same sequence, the figures for `CCN(CC)C(=O)N1CCN(C)CC1` [diethylcarbamazine] (10 µM) were 0.035 and 104% (inactive).
Taken in the same sequence, the figures for `O=C(Nc1ncc(SCCN2CCCC2)s1)[C@]1(c2ccc(S(=O)(=O)C3CC3)cc2)C[C@H]1C1CCCCC1` (10 µM) were 0.767 and 17% (active).
In turn, `CCCC(C(=O)OCCN(CC)CC)(c1ccccc1)c1ccccc1` [proadifen] (10 µM) displayed a morphology score in assay [1] of 0.323. For the same compound, the SARS-CoV-2 infection rate in assay [2] is 89.5% (inactive).
Taken in the same sequence, the figures for `CC#C[C@]1(O)CC[C@H]2[C@@H]3CCC4=CC(=O)CCC4=C3[C@@H](c3ccc(N(C)C)cc3)C[C@@]21C` [mifepristone] (10 µM) were 0.443 and 65.5% (inactive).
Regarding `OC[C@H]1OC(O)[C@H](O)[C@@H](O)[C@@H]1O` (some centres undefined) [dextrose] (10 µM), the morphology score in assay [1] is -0.00495. In assay [2], the SARS-CoV-2 infection rate is 110% (inactive).
The matching figures for `O=S(=O)(O)c1cc(I)c(O)c2ncccc12` [chiniofon] (10 µM): 0.0464 and 102% (inactive).
`C[C@@H](N)c1ccc(C(=O)Nc2ccnc3[nH]ccc23)cc1` (10 µM) had a morphology score in assay [1] of -0.104. Also, the SARS-CoV-2 infection rate in assay [2] was 112% (inactive).
The matching figures for `CC[C@H](C)[C@H](N)C(=O)O` [isoleucine] (10 µM): 0.202 and 106% (inactive).
The matching figures for `O=C(NC(=O)c1c(F)cccc1F)Nc1cc(Cl)c(OC(F)(F)C(F)C(F)(F)F)cc1Cl` (centres undefined) [lufenuron] (10 µM): -0.0435 and 111% (inactive).
Taken in the same sequence, the figures for `O=C(/C=C/c1ccc2c(c1)OCO2)N1CCCCC1` [ilepcimide] (10 µM) were 0.197 and 95.5% (inactive).
`CCCc1c(OCCCCc2nnn[nH]2)ccc(C(C)=O)c1O` [tomelukast] (10 µM) yielded a morphology score in assay [1] of -0.0661. The SARS-CoV-2 infection rate in assay [2] is 110% (inactive).
Taken in the same sequence, the figures for `C[C@]12CCC(=O)C=C1CC[C@@H]1[C@@H]2CC[C@@]2(C)[C@H]1CC[C@]2(C)O` [17-alpha-Methyltestosterone] (10 µM) were 0.0827 and 108% (inactive).
The matching figures for `COC(=O)[C@@]12OC[C@]34[C@H]([C@@H](O)[C@@H]1O)[C@@]1(C)CC(=O)C(O)=C(C)[C@@H]1C[C@H]3OC(=O)[C@H](OC(=O)/C=C(\C)C(C)C)[C@@H]24` [bruceantin] (0.833333 µM): -0.0265 and 109% (inactive).
Taken in the same sequence, the figures for `CC(=O)CCCCn1c(=O)c2c(ncn2C)n(C)c1=O` [pentoxifylline] (10 µM) were 0.0323 and 104% (inactive).
Regarding `COc1ccc(-c2coc3cc(O)ccc3c2=O)cc1` [formononetin] (10 µM), the morphology score in assay [1] was 0.158. Also, in assay [2], the SARS-CoV-2 infection rate is 106% (inactive).
The matching figures for `COc1cc2c(cc1OC)C(=O)C(CC1CCN(Cc3ccccc3)CC1)C2` (centres undefined) [donepezil] (10 µM): 0.153 and 100% (inactive).
`C[C@]12CC[C@@H]3c4ccc(O)cc4CC[C@H]3[C@@H]1C[C@@H](O)[C@@H]2O` [estriol] (10 µM) registered a morphology score in assay [1] of -0.0117. Moreover, the SARS-CoV-2 infection rate in assay [2] was 108% (inactive).
The matching figures for `Cc1ccc2c(c1)C1(CCN(CCc3nc(-c4ccccc4)oc3C)CC1)OC(=O)N2` (0.833333 µM): 0.0199 and 104% (inactive).
The compound `OC[C@H]1O[C@@H](n2cnc3c(NC4CCCC4)nc(Cl)nc32)[C@H](O)[C@@H]1O` [2-chloro-N6-cyclopentyladenosine] (10 µM) showed a morphology score in assay [1] of 0.106. Moreover, in assay [2], the SARS-CoV-2 infection rate is 95% (inactive).
Take `CCC(CC)[C@H](NC(C)=O)[C@@H]1[C@H](O)[C@@H](C(=O)O)C[C@H]1NC(=N)N` [peramivir] (10 µM): in assay [1], the morphology score came out at 0.00579. The SARS-CoV-2 infection rate in assay [2] was 102% (inactive).
Taken in the same sequence, the figures for `Cc1cc(C(C)(C)CC(C)(C)C)ccc1OCCOCC[N+](C)(C)Cc1ccccc1` [methylbenzethonium-chloride] (10 µM) were -0.0681 and 101% (inactive).
With `CC[C@H]1OC(=O)C[C@@H](O)[C@H](C)[C@@H](O[C@@H]2O[C@H](C)[C@@H](O[C@H]3C[C@@](C)(O)[C@@H](O)[C@H](C)O3)[C@H](N(C)C)[C@H]2O)[C@@H](CC=O)C[C@@H](C)C(=O)/C=C/C(C)=C/[C@@H]1CO[C@@H]1O[C@H](C)[C@@H](O)[C@@H](OC)[C@H]1OC` (0.833333 µM), the morphology score in assay [1] is -0.000376. In assay [2], the SARS-CoV-2 infection rate is 81% (inactive).
With `CN1C(=O)N(c2ccc(C#N)c(C(F)(F)F)c2)C(=O)[C@]1(CO)c1ccccc1` [GLPG0492-R-enantiomer] (10 µM), in assay [1], the morphology score was -0.00354. Besides, the SARS-CoV-2 infection rate in assay [2] was 104% (inactive).
Taken in the same sequence, the figures for `O=C(O)c1ccc(NC(=O)[C@H](Cc2ccc(O)cc2)NC(=O)c2ccccc2)cc1` [bentiromide] (10 µM) were 0.211 and 106% (inactive).
The matching figures for `COc1ccc(-c2cc(=O)c3c(O)cc(O)cc3o2)cc1O` [diosmetin] (10 µM): 0.205 and 106% (inactive).
Taken in the same sequence, the figures for `CN(C)CCc1c[nH]c2ccc(C[C@H]3COC(=O)N3)cc12` [zolmitriptan] (10 µM) were 0.127 and 92.5% (inactive).
For `CN1c2ccccc2C(=O)N2CCc3c([nH]c4ccccc34)C21` (stereo in doubt) [evodiamine] (10 µM), the morphology score in assay [1] is -0.093. In addition, the SARS-CoV-2 infection rate in assay [2] is 100% (inactive).
The matching figures for `CCCCCCCCCCC(C)(C)C(=O)Nc1c(OC)cc(OC)cc1OC` (10 µM): -0.024 and 111% (inactive).
Taken in the same sequence, the figures for `C[N+](C)(C)CCCCCCCCCC[N+](C)(C)C` [decamethonium] (10 µM) were 0.0864 and 108% (inactive).
The matching figures for `O=C(Nc1cccc(C(F)(F)F)c1)Nc1cc(S(=O)(=O)NC2CC2)ccc1-c1ccsc1` (10 µM): 0.196 and 102% (inactive).
As for `CCCCC(=O)O[C@]1(C(=O)CO)[C@@H](C)C[C@H]2[C@@H]3CCC4=CC(=O)C=C[C@]4(C)[C@@]3(F)[C@@H](O)C[C@@]21C` (10 µM), the morphology score in assay [1] is -0.0636. Besides, the SARS-CoV-2 infection rate in assay [2] is 112% (inactive).
Taken in the same sequence, the figures for `O=C(O)c1cc(/N=N/c2ccc(S(=O)(=O)Nc3ccccn3)cc2)ccc1O` [sulfasalazine] (10 µM) were 0.0447 and 105% (inactive).
For the compound `CN1CCc2c(c3ccccc3n2Cc2ccc(C(=O)NO)cc2)C1` [tubastatin-A] (0.833333 µM), the morphology score in assay [1] amounted to 0.115. Besides, in assay [2], the SARS-CoV-2 infection rate is 95.5% (inactive).
Regarding `CCOc1ccc(C[C@H]2NC(=O)CCSSC[C@@H](C(=O)N3CCC[C@H]3C(=O)N[C@@H](CCCN)C(=O)NCC(N)=O)NC(=O)[C@H](CC(N)=O)NC(=O)[C@H]([C@@H](C)O)NC(=O)[C@H]([C@@H](C)CC)NC2=O)cc1` [atosiban] (10 µM), the morphology score in assay [1] was found to be 0.175. Moreover, in assay [2], the SARS-CoV-2 infection rate is 91% (inactive).
